In all, about 5,500 compounds went through this assay and about 2,000 (36%) were called active. Roughly 18% stayed inconclusive and do not appear here. No stated cut-off is given here; in the data, active means normalized growth mostly below about 0.91 (no sharp cut-off); inconclusive means no clear call, values can overlap the other calls; inactive means mostly above about 0.92. The list shows a part of the results.
Test: chemical genetic growth profiling, strain panel (AID 1159580);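 further: tested at 20 µM; growth read once vehicle control cultures reached saturation at 30 °C; 1 = growth at the plate median or of vehicle wells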
Conditions: growth OD

Measured: normalized growth

COc1cnc(NS(=O)(=O)c2ccc(N)cc2)nc1
inactive: S. cerevisiae deletion strains, locus YJR075W, strain HOC1, stronger effect = lower value 0.978 | S. cerevisiae deletion strains, locus YKL009W, strain mrt4, stronger effect = lower value 0.994 | S. cerevisiae deletion strains, locus YKL068W, stronger effect = lower value 0.983 | S. cerevisiae deletion strains, locus YKL085W, strain MDH1 (second series), stronger effect = lower value 0.971 | S. cerevisiae deletion strains, locus YKL085W, strain MDH1, stronger effect = lower value 0.971 | S. cerevisiae deletion strains, locus YKL160W, strain elf1, stronger effect = lower value 0.999 | S. cerevisiae deletion strains, locus YKL190W, strain CNB1, stronger effect = lower value 0.979 | S. cerevisiae deletion strains, locus YKR001C, strain vps1, stronger effect = lower value 0.964 | S. cerevisiae deletion strains, locus YKR026C, strain gcn3, stronger effect = lower value 1 | S. cerevisiae deletion strains, locus YKR091W, strain srl3, stronger effect = lower value 0.998 | S. cerevisiae deletion strains, locus YLL001W, strain dnm1, stronger effect = lower value 0.966 | S. cerevisiae deletion strains, locus YLL026W, stronger effect = lower value 1 | S. cerevisiae deletion strains, locus YLL041C, strain sdh2, stronger effect = lower value 0.997 | S. cerevisiae deletion strains, locus YLR027C, strain aat2, stronger effect = lower value 1.01 | S. cerevisiae deletion strains, locus YLR039C, strain RIC1, stronger effect = lower value 0.969 | S. cerevisiae deletion strains, locus YLR058C, strain SHM2, stronger effect = lower value 0.976 | S. cerevisiae deletion strains, locus YLR102C, strain apc9, stronger effect = lower value 0.973 | S. cerevisiae deletion strains, locus YLR113W, strain HOG1, stronger effect = lower value 0.989 | S. cerevisiae deletion strains, locus YLR221C, strain rsa3, stronger effect = lower value 0.988 | S. cerevisiae deletion strains, locus YLR258W, strain gsy2, stronger effect = lower value 0.99 | S. cerevisiae deletion strains, locus YLR262C, strain YPT6 (second series), stronger effect = lower value 1.02 | S. cerevisiae deletion strains, locus YLR262C, strain YPT6, stronger effect = lower value 0.96 | S. cerevisiae deletion strains, locus YLR268W, strain sec22, stronger effect = lower value 0.888 | S. cerevisiae deletion strains, locus YLR320W, strain mms22, stronger effect = lower value 0.965 | S. cerevisiae deletion strains, locus YLR330W, strain CHS5, stronger effect = lower value 0.994 | S. cerevisiae deletion strains, locus YLR342W, strain FKS1 (second series), stronger effect = lower value 1.03 | S. cerevisiae deletion strains, locus YLR342W, strain FKS1, stronger effect = lower value 1.01 | S. cerevisiae deletion strains, locus YLR357W, strain rsc2, stronger effect = lower value 0.945 | S. cerevisiae deletion strains, locus YLR370C, strain arc18, stronger effect = lower value 1 | S. cerevisiae deletion strains, locus YLR371W, strain rom2, stronger effect = lower value 0.97 | S. cerevisiae deletion strains, locus YLR384C, strain iki3, stronger effect = lower value 1 | S. cerevisiae deletion strains, locus YLR418C, strain cdc73, stronger effect = lower value 0.99 | S. cerevisiae deletion strains, locus YML016C, strain PPZ1, stronger effect = lower value 0.993 | S. cerevisiae deletion strains, locus YML032C, strain rad52, stronger effect = lower value 0.97 | S. cerevisiae deletion strains, locus YML120C, strain ndi1, stronger effect = lower value 1.02 | S. cerevisiae deletion strains, locus YML124C, strain tub3, stronger effect = lower value 0.979 | S. cerevisiae deletion strains, locus YMR058W, strain fet3, stronger effect = lower value 1 | S. cerevisiae deletion strains, locus YMR078C, strain ctf18, stronger effect = lower value 0.976 | S. cerevisiae deletion strains, locus YMR125W, strain sto1, stronger effect = lower value 0.991 | S. cerevisiae deletion strains, locus YMR129W, stronger effect = lower value 0.985 | S. cerevisiae deletion strains, locus YMR205C, strain PFK2, stronger effect = lower value 0.998 | S. cerevisiae deletion strains, locus YMR223W, strain ubp8, stronger effect = lower value 0.979 | S. cerevisiae deletion strains, locus YMR231W, strain pep5, stronger effect = lower value 0.998 | S. cerevisiae deletion strains, locus YMR307W, strain GAS1, stronger effect = lower value 1.03 | S. cerevisiae deletion strains, locus YNL067W, strain RPL9B, stronger effect = lower value 0.982 | S. cerevisiae deletion strains, locus YNL071W, strain lat1, stronger effect = lower value 1.01 | S. cerevisiae deletion strains, locus YNL183C, strain NPR1, stronger effect = lower value 0.933 | S. cerevisiae deletion strains, locus YNL209W, strain ssb2, stronger effect = lower value 0.997 | S. cerevisiae deletion strains, locus YNL233W, strain BNI4, stronger effect = lower value 1 | S. cerevisiae deletion strains, locus YNL248C, strain rpa49, stronger effect = lower value 0.982 | S. cerevisiae deletion strains, locus YNL250W, strain rad50, stronger effect = lower value 0.982 | S. cerevisiae deletion strains, locus YNL271C, strain bni1, stronger effect = lower value 0.979 | S. cerevisiae deletion strains, locus YNL298W, strain CLA4, stronger effect = lower value 0.965 | S. cerevisiae deletion strains, locus YNL307C, strain MCK1, stronger effect = lower value 0.981 | S. cerevisiae deletion strains, locus YNL322C, strain KRE1 (second series), stronger effect = lower value 0.986 | S. cerevisiae deletion strains, locus YNR049C, strain mso1, stronger effect = lower value 1 | S. cerevisiae deletion strains, locus YNR052C, strain pop2, stronger effect = lower value 0.977 | S. cerevisiae deletion strains, locus YOL006C, strain TOP1, stronger effect = lower value 0.945 | S. cerevisiae deletion strains, locus YOL012C, strain htz1 0.813 | S. cerevisiae deletion strains, locus YOL147C, strain pex11, stronger effect = lower value 0.985 | S. cerevisiae deletion strains, locus YOR001W, strain rrp6, stronger effect = lower value 0.99 | S. cerevisiae deletion strains, locus YOR061W, strain CKA2, stronger effect = lower value 0.962 | S. cerevisiae deletion strains, locus YOR069W, strain VPS5, stronger effect = lower value 0.993 | S. cerevisiae deletion strains, locus YOR070C, strain gyp1, stronger effect = lower value 1.01 | S. cerevisiae deletion strains, locus YOR080W, strain dia2, stronger effect = lower value 0.98 | S. cerevisiae deletion strains, locus YOR083W, strain WHI5, stronger effect = lower value 0.943 | S. cerevisiae deletion strains, locus YOR106W, strain vam3, stronger effect = lower value 0.986 | S. cerevisiae deletion strains, locus YOR136W, strain idh2, stronger effect = lower value 0.987 | S. cerevisiae deletion strains, locus YOR144C, strain elg1, stronger effect = lower value 0.976 | S. cerevisiae deletion strains, locus YOR184W, strain ser1, stronger effect = lower value 0.985 | S. cerevisiae deletion strains, locus YOR231W, strain MKK1, stronger effect = lower value 0.99 | S. cerevisiae deletion strains, locus YOR265W, strain rbl2, stronger effect = lower value 1.02 | S. cerevisiae deletion strains, locus YOR270C, strain vph1, stronger effect = lower value 1.04 | S. cerevisiae deletion strains, locus YOR290C, strain snf2, stronger effect = lower value 0.984 | S. cerevisiae deletion strains, locus YOR316C, strain cot1, stronger effect = lower value 0.958 | S. cerevisiae deletion strains, locus YPL051W, strain arl3, stronger effect = lower value 0.999 | S. cerevisiae deletion strains, locus YPL055C, strain LGE1, stronger effect = lower value 0.949 | S. cerevisiae deletion strains, locus YPL078C, strain atp4, stronger effect = lower value 0.991 | S. cerevisiae deletion strains, locus YPL106C, strain sse1, stronger effect = lower value 0.952 | S. cerevisiae deletion strains, locus YPL240C, strain hsp82, stronger effect = lower value 1 | S. cerevisiae deletion strains, locus YPL256C, strain CLN2, stronger effect = lower value 0.99 | S. cerevisiae deletion strains, locus YPR119W, strain clb2, stronger effect = lower value 0.985 | S. cerevisiae deletion strains, locus YPR141C, strain kar3, stronger effect = lower value 0.96 | S. cerevisiae deletion strains, locus YPR163C, strain tif3, stronger effect = lower value 0.991 | S. cerevisiae deletion strains, locus YPR167C, strain met16, stronger effect = lower value 0.983 | S. cerevisiae deletion strains, strain wtn01, stronger effect = lower value 0.989 | S. cerevisiae strains, strain wild type, stronger effect = lower value 0.983

— PubChem BioAssay AID1159580 (chemical genetic matrix, 2015)
